Screening data deposited in PubChem by National Center for Advancing Translational Sciences (NCATS).
Rows were chosen to be rich in hits. Some 2.8% of all compounds tested hit in one or more screens of this group.
WRN helicase inh – WRN helicase (human) inhibition; WRN helicase unwinding, fluorescent forked duplex, kinetic; Potency, µM (series often up to 114 µM), usual class: inhibitors; 360,000 compounds, 0.46% hits; also: nearly all actives have a fitted effect of over 55% in size
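Kinetic red-fluorescence monitoring (525/598 nm) tracks WRN helicase activity after 100 nM fluorophore-quencher forked duplex and 2 mM ATP are added to 20 nM enzyme pretreated 15 min at room temperature with compound.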
PI5P4Ka inh – PI5P4K alpha (human) kinase inhibition. P48426. PI5P4Kalpha enzyme, ADP-Glo luminescence, 60 min; hits give low values. max response, %. 330,000 compounds, 1.2% hits. AID 652105; active = max response of -50% or lower; inconclusive = between -30% and -50%; inactive = -30% or higher; also: value at the top dose of about 77 µM
Target sequence (P48426 whole entry, looked up): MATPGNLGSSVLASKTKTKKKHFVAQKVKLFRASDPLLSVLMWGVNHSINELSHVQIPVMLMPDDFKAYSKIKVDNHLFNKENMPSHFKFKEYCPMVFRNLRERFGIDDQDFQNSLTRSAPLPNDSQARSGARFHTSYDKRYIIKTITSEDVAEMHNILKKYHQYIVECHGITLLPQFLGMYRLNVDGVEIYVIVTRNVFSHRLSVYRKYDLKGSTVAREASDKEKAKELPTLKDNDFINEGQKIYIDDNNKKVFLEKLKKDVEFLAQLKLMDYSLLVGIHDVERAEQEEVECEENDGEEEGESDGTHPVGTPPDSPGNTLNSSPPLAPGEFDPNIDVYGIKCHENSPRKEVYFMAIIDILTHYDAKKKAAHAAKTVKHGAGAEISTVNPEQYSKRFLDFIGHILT
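Quantitative HTS of the MLSMR library against PI5P4Kalpha with substrate. ATP added last at 5 microM final; room temperature, 60 minutes. Remaining ATP depleted, ADP converted and read as luminescence.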
POLH inh – inhibitors of human DNA polymerase eta | Q9Y253 | recombinant Pol eta, fluorescent DNA replication assay | Potency, µM (top dose mostly 114 µM), usual class: inhibitors | 390,000 compounds, 1.2% hits | AID 588591
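Fluorescent replication assay: 50 nM final substrate added after a 15 min room-temperature compound preincubation with 10 nM enzyme. Signal taken at 0 min and again at 10 min.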
POLK inh – inhibitors of human DNA polymerase kappa | purified Pol kappa, fluorescent DNA synthesis assay, 10 min | 400,000 compounds, 0.53% hits | Potency, µM (doses to about 107 µM), actives largely listed as inhibitors | Q9UBT6
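50 nM final substrate added after 15 min RT preincubation of 10 nM Pol kappa with compound; fluorescence read at 0 and 10 min.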
Pol beta inh – blocks human DNA polymerase beta activity; P06746; Pol beta primer extension/strand displacement, fluorescence kinetic; Potency, µM (top dose mostly 114 µM), actives largely listed as inhibitors; 340,000 compounds, 1.3% hits; AID 485314
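Preincubation: enzyme (10 nM) with compound, 15 min, RT. Reaction: substrate added to 50 nM final. Reads: 0 and 10 min. Analysis: normalized, Hill fit.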
Pol iota inh – blocks human DNA polymerase iota activity | Pol iota fluorescent replication assay, 10 min | Potency, µM (titrated, usually from 115 µM), hits mostly inhibitors | AID 588590 | 390,000 compounds, 1% hits | Q9UNA4
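Pol iota at 10 nM preincubated 15 min with compounds at room temperature; reaction started with fluorescent substrate, 50 nM final. Fluorescence read kinetically at 0 and 10 min; buffer-only wells as negative control.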
A number is an active result; - = inactive; ? = inconclusive; . = not tested or not shown; [ ] = dose if it differs, or a comment. Unless noted, calls follow the shape of the dose curve; as a rule, active = well fitted curve in the direction sought with a large enough effect; inconclusive = small, poorly fitted or top-dose-only effect, or another doubt; inactive = no such curve, though single readings can be large; an effect the other way counts as inactive or inconclusive.

SMILES | WRN helicase inh | PI5P4Ka inh | POLH inh | POLK inh | Pol beta inh | Pol iota inh
CC(=O)Nc1cccc(NC(=O)CCn2cnc3cc(C)c(C)cc32)c1 | - | - | ? | - | 25.1µM | ?
Cc1c(NC(=O)c2ccc(N3CCCC3)c([N+](=O)[O-])c2)cccc1-c1nc2ccccc2s1 | -[11.6 µM] | . | - | - | - | 79.4µM
Cc1ccc(S(=O)(=O)NNC(=O)c2cccs2)c(C)c1 | - | - | - | - | - | -
C/C=C/c1ccc(OCc2cc(=O)n3cc(C)ccc3n2)c(OC)c1 | - | - | - | - | 35µM | ?
COc1cc(/C=C2/SC(N)=NC2=O)ccc1Oc1ccc([N+](=O)[O-])cc1[N+](=O)[O-] | - | - | - | - | - | -
COc1ccc2c(C)cc(SCC(=O)c3ccc4c(c3)OCO4)nc2c1 | - | . | - | - | 50µM | -
CC(=O)c1c(C(C)=O)c(C)n(-c2ccc(C(=O)O)cc2)c1C | - | - | - | - | - | -
O=C(Nc1ccc(N2CCOCC2)c2nonc12)C1CCCC1 | - | - | - | - | - | ?
Cc1cc(OC(=O)c2ccccc2Br)c([N+](=O)[O-])c(=O)[nH]1 | - | - | - | - | - | -
CCOC(=O)c1c(C)c(C(=O)NCc2ccco2)c(C)n1Cc1ccccc1 | - | . | ? | - | 40µM | ?
Brc1cccc(/C=N/Nc2nn[nH]n2)c1 | - | - | - | - | - | -
O=C1ON=C(c2ccccc2)/C1=C/c1cccnc1 | - | - | - | - | - | -
O=C(/C=C/c1ccco1)Nc1nc(-c2ccccc2)cs1 | - | - | - | - | - | -
N#Cc1cc2c([nH]c1=O)CCCC2 | - | - | - | - | - | -
CCCOc1ccc(/C(O)=C2/C(=O)C(=O)N(CCCN3CCOCC3)C2c2ccncc2)cc1 (stereo unspecified) | . | . | . | . | 13µM | .
O=C(CCCN1C(=O)/C(=C/c2ccccc2)SC1=S)Nc1ccccc1O | - | - | - | - | - | -
O=C(O)c1ccc2c(c1)-c1cc(C(=O)O)ccc1S2(=O)=O | - | -74 | - | - | - | -
CCOC(=O)c1sc(NC(=O)C2=COCCO2)c(C#N)c1C | - | - | - | - | . | ?
FC(F)(F)Oc1ccc(NC(=S)Nc2ccccc2N2CCOCC2)cc1 | - | - | - | - | - | -
CS(=O)(=O)Nc1ccc(C(=O)NCC2CCCO2)cc1 (stereo unspecified) | - | - | - | - | - | -
Clc1ccc(-c2csc(N/N=C/c3cccnc3)n2)c(Cl)c1 | - | - | - | - | 79µM | -
Nc1cccc2c(=O)c3ccccc3[nH]c12 | - | - | - | - | 45µM | -
Cc1ccc(C)c(OCC(O)CN2CCN(CCN3C(=O)c4cccc5cccc(c45)C3=O)CC2)c1 (stereo unspecified) | - | - | - | - | - | -
CC(C)CC(=O)Nc1ccccc1OCc1cc(=O)n2ccccc2n1 | . | . | - | - | - | -
CN(C)c1ccc(C(=O)OCC(=O)Nc2ccc(S(N)(=O)=O)cc2)cc1 | 45µM | - | ? | 50µM | ? | ?
SMILES | WRN helicase inh | PI5P4Ka inh | POLH inh | POLK inh | Pol beta inh | Pol iota inh
Oc1ccc(/C=N/Nc2ccnc3cc(Cl)ccc23)cc1O | ? | ? | ? | - | ? | ?
COc1ccc(/C=C2\SC(=S)N(CCCC(=O)Nc3ccccc3C(=O)O)C2=O)cc1OC | -[11.6 µM] | -64 | 89µM | - | - | ?
Fc1cccc(F)c1/C=N/NC(=S)Nc1cccnc1 | - | - | - | - | - | -
CCOc1ccc(N(CC)C(=O)CCS(=O)(=O)c2cccc3nonc23)cc1 | - | - | - | - | - | -
CC1Cc2cc(/C(O)=C3/C(=O)C(=O)N(CC4CCCO4)C3c3ccco3)ccc2O1 (stereo unspecified) | - | - | 14µM | - | 22µM | ?
Cc1ccc(C2=NOC(=O)/C2=C\c2ccccc2)cc1 | - | - | - | - | . | ?
CC(C)(C)C1CCc2c(sc3nnn(CCOc4ccccc4)c(=O)c23)C1 (stereo unspecified) | . | . | . | - | 25µM | -
O=C(Nc1ccncc1)c1cc2ccccc2cc1O | - | - | - | - | . | 7.9µM
Fc1ccc(CSc2nncn3c2cc2occc23)c(Cl)c1 | . | . | - | - | - | ?
Cc1sc2nc(CN3CCCCC3)nc(Nc3ccc4c(c3)OCCO4)c2c1C | - | - | - | - | 79µM | -
O=C(CN(C(=O)CSc1nc2ccccc2o1)c1cccc(F)c1)NC1CCCCC1 | - | . | - | - | - | -
CCn1cc(C(=O)N2CCN(c3cccc(C)c3)C(C)C2)c(=O)c2cc(S(=O)(=O)N3CCOCC3)ccc21 (stereo unspecified) | . | . | - | - | - | -
